Laboratory results taken from PubChem BioAssay (NCI).
This is part of a sample that, as a whole, favours compounds with a hit. Of some 83,000 tested, about 20% had one in any assay.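 Treatment: one concentration, 48 hours, 96-well format. Scoring: percent growth, with anything below 10 considered active.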 Values without a mark were called inactive. Calls of active or inactive are those of the source.

Key:
Assay in all cases: NCI-60 one-dose screen, 48 h (100 = growth as untreated, 0 = no growth, -100 = all killed)
Settings in all cases: 10 µM unless noted
HCT-15 colon = system: HCT-15 colon
HT29 colon = system: HT29 colon
SNB-75 CNS = system: SNB-75 CNS
SNB-19 CNS = system: SNB-19 CNS
U251 CNS = system: U251 CNS
PC-3 prostate = system: PC-3 prostate
SK-MEL-5 melanoma = system: SK-MEL-5 melanoma
UACC-62 melanoma = system: UACC-62 melanoma
SK-MEL-28 melanoma = system: SK-MEL-28 melanoma
SK-MEL-2 melanoma = system: SK-MEL-2 melanoma
EKVX NSCLC = system: EKVX NSCLC
SN12C renal = system: SN12C renal
UO-31 renal = system: UO-31 renal
TK-10 renal = system: TK-10 renal
ACHN renal = system: ACHN renal
CAKI-1 renal = system: CAKI-1 renal
A498 renal = system: A498 renal
CCRF-CEM leukemia = system: CCRF-CEM leukemia
MOLT-4 leukemia = system: MOLT-4 leukemia

Row | Structure (SMILES) | growth (HCT-15 colon) | growth (HT29 colon) | growth (SNB-75 CNS) | growth (SNB-19 CNS) [%] | growth (U251 CNS) | growth (PC-3 prostate) | growth (SK-MEL-5 melanoma) [%] | growth (UACC-62 melanoma) | growth (SK-MEL-28 melanoma) | growth (SK-MEL-2 melanoma) [%] | growth (EKVX NSCLC) [%] | growth (SN12C renal) [%] | growth (UO-31 renal) | growth (TK-10 renal) [%] | growth (ACHN renal) | growth (CAKI-1 renal) | growth (A498 renal) | growth (CCRF-CEM leukemia) | growth (MOLT-4 leukemia)
1 | Cc1csc(-c2ccc3c(c2)COC3(CCCN(C)C)c2ccc(F)cc2)c1 (stereo not given) | 14.4% | -39.6% (active) | 32% | 74.8 | -45.1% (active) | 28% | 73.6 | -73.6% (active) | 37.5% | 25.8 | 72.2 | 62.7 | 44.7% | 55 | 63.6% | 27.7% | 86.2% | 11.3% | -17.4% (active)
2 | CC(C)c1cc(C(=O)O)c(O)c(C(C)C)c1.CC(C)c1cc(C(=O)O)c(O)c(C(C)C)c1.[Mn] | 108% | 119% | 106% | 91.6 | 98.3% | 98.2% | 94.3 | 94.9% | 113% | 118 | 102 | 101 | 85.5% | 106 | 103% | 100% | 126% | 95.1% | 99.2%
3 | N=C(N)c1ccc(S(N)(=O)=O)cc1 | 104% | 105% | 96.1% | 99.1 | 99.4% | 98.4% | 95.3 | 99.2% | 104% | 99.9 | 96.2 | 94.5 | 72.6% | 96.6 | 108% | 92.5% | 92% | 107% | 102%
4 | Nc1c2c(nc3ccc(Cl)cc13)CC(c1ccccc1)CC2=O (stereo not given) | 16.7% | 13.1% | 23.4% | 37 | 40.9% | 54.8% | 30.6 | 23.7% | 51.5% | 59 | 40.3 | 61.3 | 57.8% | 79.6 | 47.9% | 44.5% | 49.3% | 43.9% | 51%
5 | O=C1NC(c2ccc(Cl)c(Cl)c2)=C/C1=C\c1ccccc1 | 69% | 87.7% | 63.1% | 80 | 46.1% | 79.2% | 97.3 | 86.7% | 104% | 107 | 70.8 | 71.8 | 29.2% | 100 | 4.37% (active) | 49.3% | 105% | 45.8% | 53.9%
6 | COc1ccc(CCN2C(=O)C(C)(C)SC2=S)cc1OC | 101% | 105% | 76.8% | 96.4 | 100% | 98.4% | 99.5 | 92.7% | 102% | 107 | 94 | 96 | 88.9% | 96.3 | 104% | 88.1% | 99.3% | 92.3% | 101%
7 | C#CCN=C[C@]12CC[C@@H](C(=C)C)[C@@H]1[C@H]1CC[C@@H]3[C@@]4(C)CCC(=O)C(C)(C)[C@@H]4CC[C@@]3(C)[C@]1(C)CC2 | 53.2% | 55.7% | 120% | 79 | 62.1% | 24.5% | 25.3 | 37.7% | 81.6% | 91.7 | 68.3 | 55.1 | -78.2% (active) | 104 | 75.7% | 45% | 91.9% | 61.3% | 42.6%
8 | CCN1CCN(C(=O)[C@]23CCC(C)(C)C[C@H]2C2=CC[C@@H]4[C@@]5(C)CC/C(=N/O)C(C)(C)[C@@H]5CC[C@@]4(C)[C@]2(C)CC3)CC1 | 15.4% | 28.3% | 59.3% | 70.4 | 38% | 39.6% | 86.5 | 87.9% | 73.2% | 95.6 | 58.4 | 16.2 | 37% | 136 | 28.4% | 54.3% | 85.2% | 38.3% | 31%
9 | CN1CCN(CCOc2ccc(-c3cnc4c(-c5cccc(F)c5)cnn4c3)cc2)CC1 | 2.6% (active) | 4.57% (active) | 88.1% | 83.9 | 46.6% | 51.2% | 72 | 78.3% | 92.1% | 97.8 | 76.3 | 60.6 | 39.2% | 102 | 70.2% | 64.5% | 45.2% | 20.9% | 16.6%
10 | C=C(C)[C@@H]1CC[C@]2(C)[C@H](CC[C@@H]3[C@H]4[C@H]5OC[C@@]4(CCC5(C)C)CC[C@]32C)[C@@]1(C)CCCN | -79.6% (active) | 6.05% (active) | 95.2% | 94.2 | -19.2% (active) | 64% | 97.4 | 98.5% | 34.7% | 101 | 71.2 | 75.6 | 63.8% | 130 | 59% | 3.89% (active) | 118% | 51.8% | 10.5%
11 | C/C(=N\NC(=O)C(C)SC(C)C(=O)N/N=C(\C)c1cccnc1)c1cccnc1 (stereo not given) | 102% | 94.1% | 89.7% | 110 | 110% | 101% | 98.4 | 101% | 113% | 93.8 | 100 | 106 | 81% | 106 | 106% | 97.7% | 88.2% | 99.4% | 86.7%
12 | CC(C)=CCC[C@](C)(O)[C@H]1CC[C@]2(C)[C@@H]1CC[C@@H]1[C@@]3(C)C/C(=C/c4cccc([N+](=O)[O-])c4)C(=O)C(C)(C)[C@@H]3CC[C@]12C | 83.5% | 55.4% | 0.754% (active) | 96 | 85.7% | 58.2% | 101 | 78.1% | 104% | 115 | 92.6 | 81.1 | 69.3% | 128 | 98.9% | 51.9% | 92.6% | 76.3% | 67.5%
13 | C=C(C)[C@@H]1CC[C@]2(C(=O)N3CCCNCC3)CC[C@]3(C)[C@H](CC[C@@H]4[C@@]5(C)CCC(=O)C(C)(C)[C@@H]5CC[C@]43C)[C@@H]12 | 84.1% | 61% | 56.9% | 91.2 | 78% | 78.3% | 94.1 | 99.1% | 103% | 118 | 98.3 | 84 | 85.5% | 127 | 105% | 67.8% | 89.5% | 84.2% | 63.3%
14 | COc1ccc2c(c1)c1nc3cc(C)c(C)cc3nc1n2CCN(C)C | -80.3% (active) | -1.79% (active) | 22.2% | 13.6 | -85.8% (active) | -14.4% (active) | 45.3 | 11% | 9.16% (active) | 26.4 | 13.2 | 17 | -24.1% (active) | 39.3 | -11.4% (active) | 4.98% (active) | 45% | 6.67% (active) | 0.921% (active)
15 | O=[N+]([O-])c1cccc(/C=N\Nc2ccccc2)c1 | 58% | 80% | 78.5% | 95.5 | 83.4% | 67% | 92.5 | 4.87% (active) | 103% | 42.1 | 59.8 | 74.7 | 47.4% | 98.7 | 41.9% | 59.9% | 101% | 59.5% | 71.5%
16 | Clc1ccc2[nH]cc(-c3nc(-c4c[nH]c5ncccc45)cs3)c2c1 | 1.33% (active) | 16.1% | 56.8% | 65.1 | 34.6% | 39.2% | 64.9 | 44.2% | 85.9% | 48.1 | 42.7 | 56.7 | 22.2% | 46.1 | 25.9% | 17.1% | 60.2% | 31.2% | 16.1%
17 | CCC(=O)c1c(C)[nH]c(C)c1C | 10.6% | 36.9% | 109% | 94 | 82.5% | 79.9% | 88.9 | 95.7% | 134% | 16.6 | 103 | 95.5 | 67.1% | 99.4 | -33.4% (active) | 46.4% | 103% | 98.5% | 84%
18 | CC1(C)[C@@H](O)CC[C@]2(C)[C@H]3CC[C@@H]4[C@H]5[C@H](C(=O)/C=C/c6ccc(C(F)(F)F)cc6)CC[C@]5(CO)CC[C@@]4(C)[C@]3(C)CC[C@@H]12 | 34.4% | 36.1% | 60% | 61.1 | 53.6% | 43.9% | 13.1 | 36.5% | 54.6% | 83.7 | 71.2 | 58.8 | 46.7% | 105 | 25.9% | 47.4% | -1.48% (active) | 28.4% | 14%
19 | C=C(C)[C@@H]1CC[C@]2(CN)CC[C@]3(C)[C@H](CC[C@@H]4[C@@](C)(CCCN)[C@H](C(=C)C)CC[C@]43C)[C@@H]12 | 62.8% | 17.9% | 79.8% | 89.5 | 74% | 71.5% | 88.3 | 100% | 100% | 107 | 102 | 82.5 | 63% | 119 | 99.1% | 75.5% | 88.7% | 66.6% | 57%
20 | COC1=C(Br)C(=O)C(OC)=C(Br)C1=O | 96.1% | 106% | 103% | 95.8 | 104% | 107% | 99.4 | 91.2% | 117% | 119 | 105 | 95.2 | 93.3% | 95.7 | 104% | 98.9% | 128% | -12.3% (active) | 26.4%
